Source: PubChem BioAssay AID1159580 (chemical genetic matrix, 2015)
The campaign covered roughly 5,500 compounds. About 2,000 (36%) were called active. Another 18% or so got no clear call; they are omitted. No stated cut-off is given here; in the data, active means normalized growth mostly below about 0.91 (no sharp cut-off); inconclusive means no clear call, values can overlap the other calls; inactive means mostly above about 0.92. The list shows a part of the results.

Experiment: chemical genetic growth profiling, strain panel (AID 1159580);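 further: tested at 20 µM; growth read once vehicle control cultures reached saturation at 30 °C; 1 = growth at the plate median or of vehicle wells; lower values mean less growth of the strain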
Details: growth OD

Measured: normalized growth

OCc1ccccc1O
inactive: S. cerevisiae deletion strains, locus YKL068W, hits give low values 0.994 | S. cerevisiae deletion strains, locus YKL085W, strain MDH1 (second series), hits give low values 0.992 | S. cerevisiae deletion strains, locus YKL085W, strain MDH1, hits give low values 0.992 | S. cerevisiae deletion strains, locus YKL160W, strain elf1, hits give low values 1.04 | S. cerevisiae deletion strains, locus YKL190W, strain CNB1, hits give low values 1.01 | S. cerevisiae deletion strains, locus YKR001C, strain vps1, hits give low values 0.989 | S. cerevisiae deletion strains, locus YKR026C, strain gcn3, hits give low values 1.02 | S. cerevisiae deletion strains, locus YKR091W, strain srl3, hits give low values 1.01 | S. cerevisiae deletion strains, locus YLL001W, strain dnm1, hits give low values 1.01 | S. cerevisiae deletion strains, locus YLL026W, hits give low values 1 | S. cerevisiae deletion strains, locus YLL041C, strain sdh2, hits give low values 1.01 | S. cerevisiae deletion strains, locus YLR027C, strain aat2, hits give low values 1.02 | S. cerevisiae deletion strains, locus YLR039C, strain RIC1, hits give low values 0.988 | S. cerevisiae deletion strains, locus YLR058C, strain SHM2, hits give low values 1.02 | S. cerevisiae deletion strains, locus YLR102C, strain apc9, hits give low values 0.981 | S. cerevisiae deletion strains, locus YLR113W, strain HOG1, hits give low values 1.03 | S. cerevisiae deletion strains, locus YLR221C, strain rsa3, hits give low values 1.02 | S. cerevisiae deletion strains, locus YLR258W, strain gsy2, hits give low values 1.02 | S. cerevisiae deletion strains, locus YLR262C, strain YPT6 (second series), hits give low values 1.06 | S. cerevisiae deletion strains, locus YLR262C, strain YPT6, hits give low values 1.04 | S. cerevisiae deletion strains, locus YLR268W, strain sec22, hits give low values 0.969 | S. cerevisiae deletion strains, locus YLR320W, strain mms22, hits give low values 1.02 | S. cerevisiae deletion strains, locus YLR330W, strain CHS5, hits give low values 1.01 | S. cerevisiae deletion strains, locus YLR342W, strain FKS1 (second series), hits give low values 1.01 | S. cerevisiae deletion strains, locus YLR342W, strain FKS1, hits give low values 1.03 | S. cerevisiae deletion strains, locus YLR357W, strain rsc2, hits give low values 1.08 | S. cerevisiae deletion strains, locus YLR370C, strain arc18, hits give low values 1.01 | S. cerevisiae deletion strains, locus YLR371W, strain rom2, hits give low values 0.989 | S. cerevisiae deletion strains, locus YLR384C, strain iki3, hits give low values 1.01 | S. cerevisiae deletion strains, locus YLR418C, strain cdc73, hits give low values 0.962 | S. cerevisiae deletion strains, locus YML016C, strain PPZ1, hits give low values 1.02 | S. cerevisiae deletion strains, locus YML032C, strain rad52, hits give low values 0.979 | S. cerevisiae deletion strains, locus YML120C, strain ndi1, hits give low values 1.01 | S. cerevisiae deletion strains, locus YML124C, strain tub3, hits give low values 0.997 | S. cerevisiae deletion strains, locus YMR058W, strain fet3, hits give low values 1.02 | S. cerevisiae deletion strains, locus YMR078C, strain ctf18, hits give low values 0.993 | S. cerevisiae deletion strains, locus YMR125W, strain sto1, hits give low values 1.01 | S. cerevisiae deletion strains, locus YMR129W, hits give low values 1.03 | S. cerevisiae deletion strains, locus YMR205C, strain PFK2, hits give low values 1.03 | S. cerevisiae deletion strains, locus YMR223W, strain ubp8, hits give low values 0.994 | S. cerevisiae deletion strains, locus YMR231W, strain pep5, hits give low values 1.01 | S. cerevisiae deletion strains, locus YMR263W, strain SAP30, hits give low values 1.02 | S. cerevisiae deletion strains, locus YMR307W, strain GAS1, hits give low values 1.01 | S. cerevisiae deletion strains, locus YNL067W, strain RPL9B, hits give low values 1.01 | S. cerevisiae deletion strains, locus YNL071W, strain lat1, hits give low values 1.04 | S. cerevisiae deletion strains, locus YNL128W, strain TEP1, hits give low values 1.02 | S. cerevisiae deletion strains, locus YNL153C, strain GIM3, hits give low values 1.01 | S. cerevisiae deletion strains, locus YNL183C, strain NPR1, hits give low values 1 | S. cerevisiae deletion strains, locus YNL209W, strain ssb2, hits give low values 1.02 | S. cerevisiae deletion strains, locus YNL233W, strain BNI4, hits give low values 1.01 | S. cerevisiae deletion strains, locus YNL248C, strain rpa49, hits give low values 1.04 | S. cerevisiae deletion strains, locus YNL250W, strain rad50, hits give low values 0.986 | S. cerevisiae deletion strains, locus YNL271C, strain bni1, hits give low values 0.98 | S. cerevisiae deletion strains, locus YNL298W, strain CLA4, hits give low values 0.981 | S. cerevisiae deletion strains, locus YNL307C, strain MCK1, hits give low values 0.989 | S. cerevisiae deletion strains, locus YNL322C, strain KRE1 (second series), hits give low values 1.03 | S. cerevisiae deletion strains, locus YNL322C, strain KRE1, hits give low values 1.01 | S. cerevisiae deletion strains, locus YNR049C, strain mso1, hits give low values 1.02 | S. cerevisiae deletion strains, locus YNR052C, strain pop2, hits give low values 0.989 | S. cerevisiae deletion strains, locus YOL006C, strain TOP1, hits give low values 1.06 | S. cerevisiae deletion strains, locus YOL012C, strain htz1 0.829 | S. cerevisiae deletion strains, locus YOL147C, strain pex11, hits give low values 0.985 | S. cerevisiae deletion strains, locus YOR001W, strain rrp6, hits give low values 1.03 | S. cerevisiae deletion strains, locus YOR061W, strain CKA2, hits give low values 1.02 | S. cerevisiae deletion strains, locus YOR069W, strain VPS5, hits give low values 1.01 | S. cerevisiae deletion strains, locus YOR070C, strain gyp1, hits give low values 1.03 | S. cerevisiae deletion strains, locus YOR080W, strain dia2, hits give low values 1.02 | S. cerevisiae deletion strains, locus YOR083W, strain WHI5, hits give low values 1.02 | S. cerevisiae deletion strains, locus YOR106W, strain vam3, hits give low values 1.01 | S. cerevisiae deletion strains, locus YOR136W, strain idh2, hits give low values 0.992 | S. cerevisiae deletion strains, locus YOR144C, strain elg1, hits give low values 0.991 | S. cerevisiae deletion strains, locus YOR184W, strain ser1, hits give low values 0.984 | S. cerevisiae deletion strains, locus YOR231W, strain MKK1, hits give low values 1.03 | S. cerevisiae deletion strains, locus YOR265W, strain rbl2, hits give low values 1 | S. cerevisiae deletion strains, locus YOR270C, strain vph1, hits give low values 1.03 | S. cerevisiae deletion strains, locus YOR290C, strain snf2, hits give low values 1.01 | S. cerevisiae deletion strains, locus YOR316C, strain cot1, hits give low values 0.996 | S. cerevisiae deletion strains, locus YPL051W, strain arl3, hits give low values 1.03 | S. cerevisiae deletion strains, locus YPL078C, strain atp4, hits give low values 1.02 | S. cerevisiae deletion strains, locus YPL106C, strain sse1, hits give low values 1.07 | S. cerevisiae deletion strains, locus YPL240C, strain hsp82, hits give low values 1.01 | S. cerevisiae deletion strains, locus YPL241C, strain CIN2, hits give low values 1.01 | S. cerevisiae deletion strains, locus YPL256C, strain CLN2, hits give low values 1.07 | S. cerevisiae deletion strains, locus YPR119W, strain clb2, hits give low values 0.986 | S. cerevisiae deletion strains, locus YPR141C, strain kar3, hits give low values 0.992 | S. cerevisiae deletion strains, locus YPR163C, strain tif3, hits give low values 0.994 | S. cerevisiae deletion strains, locus YPR167C, strain met16, hits give low values 0.989 | S. cerevisiae deletion strains, strain wtn01, hits give low values 0.973 | S. cerevisiae strains, strain wild type, hits give low values 1.01
